This is part of a sample that, as a whole, favours compounds with a hit. Of some 83,000 tested, about 20% had one in any assay.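 Cells were grown in 96-well plates and exposed to the test compound at a single concentration for 48 hours; results are reported as percent growth, with values below 10 considered active.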 Activity calls are given as the source filed them.

This experiment has as its system MCF7 breast. Description: NCI-60 one-dose screen, 48 h (100 = growth as untreated, 0 = no growth, -100 = all killed). As to conditions: 10 µM unless noted.
Regarding `ClC(Cl)c1nc(-c2cccs2)n2nc(-c3ccccc3)cc2n1`, the growth is -4.41% (active).

Turning to `O=C(COc1ccc(C2SCC(=O)N2c2ccccc2)cc1)c1ccccc1` (stereo unspecified), the growth was 88.3% (inactive).

With `c1ccc(-c2n(Cc3ccc4ccccc4c3)c3c4ccccc4c4ccccc4c3[n+]2Cc2ccc3ccccc3c2)cc1`, the growth is -75% (active).

For the compound `O=C1[C@@H]2Cc3c([nH]c4ccccc34)[C@H](c3c(Cl)cccc3Cl)N2C(=O)CN1C1CCN(Cc2c(F)cccc2F)CC1`, the growth was 40.4% (inactive).

Consider `NCCN1CCN(c2nc(-c3ccccc3)nc3nc(-c4ccccc4)oc23)CC1`, for which the growth is -88.3% (active).

In the case of `C/C(=C(/C)C1CC1CCN(C(=O)c1ccccn1)S(=O)(=O)c1ccc(C)cc1)C1CCCCC1` (stereo unspecified), the growth is 74.7% (inactive).

For the compound `Cc1nn(-c2ccccc2)cc1/C=N/Nc1nc(Nc2ccccc2)nc(Nc2ccc(S(N)(=O)=O)cc2)n1`, the growth was -69.9% (active).

With `Brc1cccc(/C=N/Nc2nc(N/N=C/c3cccc(Br)c3)nc(N3CCOCC3)n2)c1`, the growth is 22.1% (inactive).

For `COc1cc(/C=C2\SC(=O)NC2=O)ccc1OCC(=O)Nc1ccc(C(=O)/C=C/c2cc3ccccc3nc2Cl)cc1`, the growth is 20.9% (inactive).

As to `O=c1oc2ccc(-c3ccc(F)cc3F)cc2c(=O)n1-c1ccc(F)c(F)c1`, the growth is 2.02% (active).

On to `CC[C@@](C)(NC(=O)C(C)(C)NC(=O)[C@@H](NC(=O)[C@@H]1CCCN1C(=O)C(C)(C)NC(=O)[C@H](CC(C)C)NC(=O)CNC(=O)C(C)(C)NC(=O)[C@@H](NC(=O)C(C)(C)NC(=O)[C@H](CCC(N)=O)NC(=O)[C@H](C)NC(=O)C(C)(C)NC(=O)[C@H](C)NC(=O)C(C)(C)NC(=O)[C@@H]1CCCN1C(=O)C(C)(C)NC(C)=O)C(C)C)C(C)C)C(=O)N[C@@H](CCC(N)=O)C(=O)N[C@@H](CCC(N)=O)C(=O)N[C@H](CO)Cc1ccccc1`, for which the growth is 9.62% [4.25 µM] (active).

In the case of `O=C(/C=C/c1cn(-c2ccccc2)nc1-c1ccc(Cl)cc1)c1cc2ccccc2oc1=O`, the growth was 33.9% (inactive).

On to `CCN1C(=O)N(CC)C2SC(N/N=C/c3ccc(OC)cc3)=NC21` (stereo unspecified), for which the growth was 15.2% (inactive).

Consider `O=C(O)c1ccc(-n2cc(CNc3ccc(F)cc3)c(-c3ccc(C(F)(F)F)cc3)n2)cc1`, for which the growth was 67.8% (inactive).

For `COc1cc(/C=C/C(=O)c2ccc(NC(=O)COc3cccc4cccnc34)cc2)cc(OC)c1OC`, the growth is 20.6% (inactive).

As for `COc1cc(CNC(=O)Cc2ccccc2[N+](=O)[O-])ccc1OCC(=O)NO`, the growth is 95.1% (inactive).

On to `Oc1ccc(CSc2nnc(-c3cnccn3)o2)c2cccnc12`, for which the growth was 5.44% (active).

Consider `O=C(NCCCNc1cc(-c2cn(-c3ccccc3)nc2-c2cccc(O)c2)ccn1)Nc1ccc(F)cc1`, for which the growth was 10.8% (inactive).

For `COc1ccc(-c2nn(-c3ccccc3)cc2/C=C/C(=O)c2ccc(NC(=O)CCCCCCC(=O)NO)cc2)cc1`, the growth was 94.2% (inactive).

On to `O=C1[C@H]2Cc3c([nH]c4ccccc34)[C@@H](c3c(Cl)cccc3Cl)N2C(=O)CN1C1CCN(Cc2ccccc2)CC1`, for which the growth is 47.5% (inactive).

As for `COc1cccc(/C=C/C(=O)c2ccc(NC(=O)COc3cccc4cccnc34)cc2)c1`, the growth is 52.4% (inactive).

As to `CCCC(=O)NC(c1cccnc1)c1cc(Cl)c2cccnc2c1O` (stereo unspecified), the growth is 12.5% (inactive).

Turning to `C/C(=N/Nc1nc(N/N=C(/C)c2ccc([N+](=O)[O-])cc2)nc(N2CCOCC2)n1)c1ccc([N+](=O)[O-])cc1`, the growth is 74.1% (inactive).

As to `Oc1ccc(CSc2nnc(-c3cnccn3)n2-c2ccccc2)c2cccnc12`, the growth is 2.85% (active).

For `CCOC(=O)C1=C(C)Nc2nc3ccccc3n2C1c1ccccc1` (stereo unspecified), the growth is 87.8% (inactive).

`Oc1ccc(CSc2nnc(-c3ccc(Br)cc3)o2)c2cccnc12`: the growth was 16% (inactive).

Take `CNC(=O)c1cc(N2CCc3cc(NC(=O)Nc4ccc(Cl)c(Cl)c4)ccc32)ccn1`: the growth was 63.3% (inactive).

For the compound `COc1cc2cc(Oc3ccc(NC(=O)Nc4cc(C(F)(F)F)cc(C(F)(F)F)c4)cc3)c(C)nc2cc1OCCN(C)C`, the growth was 93% (inactive).

On to `Cc1cc(O)c(=O)cc2c1C[C@H]1CC(C)(C)/C=C/C[C@]3(C)Oc4cc(=O)c(O)cc(C)c4C[C@H]3C[C@H](O)[C@@]1(C)O2`, for which the growth is 7.16% (active).

On to `COc1ccc(-c2nnc(SCc3ccc(O)c4ncccc34)n2-c2ccccc2)cc1`, for which the growth is 5.08% (active).

Turning to `O=C(CCCCCCN1CC(=O)N2[C@@H](c3ccc(Cl)c(F)c3)c3[nH]c4ccccc4c3C[C@H]2C1=O)NO`, the growth was 73.2% (inactive).
